Results reported in the supplement of paper PMC11732987, “Enantioselective OTUD7B fragment discovery through chemoproteomics screening and high-throughput optimisation” (Communications Chemistry, 2025).

Legend:
Assay in all cases: log2 ratio of Biotin-Ahx-Ub-VS probe labelling (fragment/DMSO); higher = less target engagement (more negative = stronger competition), active = hit call of the paper (q ≤ 0.05, log2 ratio ≤ -1)
Details in all cases: compound concentration: 200 uM; treatment time: 3 h
[1] = target: USP34 (UniProt Q70CQ2)
How it was run: (§1)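 Average log2 ratios of fragment over vehicle were obtained by unpaired t-test from global-median-normalised Spectronaut label-free quantities. Proteins with ≥2 unique peptides were included. HEK293T lysate (495 µg per sample) was treated in triplicate with fragment at 200 µM or vehicle for 3 h, then with Biotin-Ahx-Ub-VS at 0.5 µM final for 1 h, and labelled DUBs were NeutrAvidin-enriched and run by diaPASEF LC-MS/MS.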

[2] = target: T1, USP36 (UniProt Q9P275)
T1 sequence (whole entry): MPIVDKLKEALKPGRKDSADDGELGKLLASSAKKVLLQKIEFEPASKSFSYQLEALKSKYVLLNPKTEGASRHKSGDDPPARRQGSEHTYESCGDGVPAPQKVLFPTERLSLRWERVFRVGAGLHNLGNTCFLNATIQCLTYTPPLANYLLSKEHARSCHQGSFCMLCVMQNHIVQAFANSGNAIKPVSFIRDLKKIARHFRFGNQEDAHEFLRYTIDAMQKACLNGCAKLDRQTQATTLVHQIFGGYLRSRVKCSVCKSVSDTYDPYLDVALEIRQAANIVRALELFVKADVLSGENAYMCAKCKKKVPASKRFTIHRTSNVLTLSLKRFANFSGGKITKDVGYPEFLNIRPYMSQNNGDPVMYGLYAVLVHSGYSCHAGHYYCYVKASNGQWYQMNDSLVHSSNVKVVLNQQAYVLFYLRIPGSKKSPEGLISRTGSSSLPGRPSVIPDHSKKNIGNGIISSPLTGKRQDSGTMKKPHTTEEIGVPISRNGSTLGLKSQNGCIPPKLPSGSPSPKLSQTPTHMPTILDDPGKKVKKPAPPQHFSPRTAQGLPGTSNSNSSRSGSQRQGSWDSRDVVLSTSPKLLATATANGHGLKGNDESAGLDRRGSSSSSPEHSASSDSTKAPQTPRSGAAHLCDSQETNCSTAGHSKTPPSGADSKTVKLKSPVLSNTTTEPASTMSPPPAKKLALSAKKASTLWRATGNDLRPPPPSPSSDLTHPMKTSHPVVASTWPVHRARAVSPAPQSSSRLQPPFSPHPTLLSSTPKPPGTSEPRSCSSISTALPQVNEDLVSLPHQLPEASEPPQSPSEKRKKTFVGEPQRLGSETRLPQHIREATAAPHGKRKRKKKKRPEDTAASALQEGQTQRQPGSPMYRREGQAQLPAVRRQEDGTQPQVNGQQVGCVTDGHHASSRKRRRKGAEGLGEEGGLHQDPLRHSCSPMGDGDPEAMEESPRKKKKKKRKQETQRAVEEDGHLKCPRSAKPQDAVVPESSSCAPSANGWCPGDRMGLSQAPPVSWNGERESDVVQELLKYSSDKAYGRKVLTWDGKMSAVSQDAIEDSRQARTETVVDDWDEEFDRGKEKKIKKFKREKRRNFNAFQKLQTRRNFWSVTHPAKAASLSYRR
How it was run: as §1

[3] = target: T2, USP38 (UniProt Q8NB14)
T2 sequence (whole entry): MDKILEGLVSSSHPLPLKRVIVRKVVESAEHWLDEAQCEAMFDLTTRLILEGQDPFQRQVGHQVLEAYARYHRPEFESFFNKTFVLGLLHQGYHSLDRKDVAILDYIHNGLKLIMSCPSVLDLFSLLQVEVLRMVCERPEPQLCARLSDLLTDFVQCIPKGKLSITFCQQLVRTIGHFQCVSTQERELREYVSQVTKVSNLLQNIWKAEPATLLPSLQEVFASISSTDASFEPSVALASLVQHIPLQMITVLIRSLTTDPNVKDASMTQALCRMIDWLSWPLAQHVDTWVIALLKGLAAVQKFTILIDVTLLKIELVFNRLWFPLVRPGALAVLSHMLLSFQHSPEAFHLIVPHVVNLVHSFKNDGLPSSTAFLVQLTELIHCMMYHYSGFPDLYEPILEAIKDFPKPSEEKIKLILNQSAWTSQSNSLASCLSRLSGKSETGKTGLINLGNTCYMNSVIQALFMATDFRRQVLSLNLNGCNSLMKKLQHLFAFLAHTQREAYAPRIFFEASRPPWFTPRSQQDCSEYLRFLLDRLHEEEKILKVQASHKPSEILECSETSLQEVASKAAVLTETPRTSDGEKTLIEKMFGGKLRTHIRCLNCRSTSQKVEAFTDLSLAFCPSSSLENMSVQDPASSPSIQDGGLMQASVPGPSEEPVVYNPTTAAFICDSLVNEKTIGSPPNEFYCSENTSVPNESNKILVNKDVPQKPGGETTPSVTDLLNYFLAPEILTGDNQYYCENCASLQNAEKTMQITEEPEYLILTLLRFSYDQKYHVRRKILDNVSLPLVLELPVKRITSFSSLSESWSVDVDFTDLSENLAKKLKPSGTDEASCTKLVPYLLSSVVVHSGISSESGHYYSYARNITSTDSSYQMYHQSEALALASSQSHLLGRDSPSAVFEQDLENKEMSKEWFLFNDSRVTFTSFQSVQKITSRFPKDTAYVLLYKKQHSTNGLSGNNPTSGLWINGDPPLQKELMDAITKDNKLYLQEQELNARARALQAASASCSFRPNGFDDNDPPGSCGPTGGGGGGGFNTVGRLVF
How it was run: as §1

[4] = target: T3, USP39 (UniProt Q53GS9)
T3 sequence (whole entry): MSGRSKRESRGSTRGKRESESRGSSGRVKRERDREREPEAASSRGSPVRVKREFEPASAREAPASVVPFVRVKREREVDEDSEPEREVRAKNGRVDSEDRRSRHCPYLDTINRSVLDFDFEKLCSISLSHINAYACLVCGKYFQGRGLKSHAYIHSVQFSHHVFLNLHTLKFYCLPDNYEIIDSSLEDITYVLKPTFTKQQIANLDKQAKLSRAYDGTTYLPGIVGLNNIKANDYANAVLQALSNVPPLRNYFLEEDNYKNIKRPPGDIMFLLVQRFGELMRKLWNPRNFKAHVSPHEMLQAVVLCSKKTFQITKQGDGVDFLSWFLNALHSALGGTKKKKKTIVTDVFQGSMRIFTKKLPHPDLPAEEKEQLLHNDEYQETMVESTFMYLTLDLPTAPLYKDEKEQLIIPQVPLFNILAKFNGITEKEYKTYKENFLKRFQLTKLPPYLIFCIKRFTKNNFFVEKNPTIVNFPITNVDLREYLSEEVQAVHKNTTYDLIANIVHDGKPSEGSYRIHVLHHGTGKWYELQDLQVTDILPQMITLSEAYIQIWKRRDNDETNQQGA
How it was run: as §1

[5] = target: T4, USP4 (UniProt Q13107)
T4 sequence (whole entry): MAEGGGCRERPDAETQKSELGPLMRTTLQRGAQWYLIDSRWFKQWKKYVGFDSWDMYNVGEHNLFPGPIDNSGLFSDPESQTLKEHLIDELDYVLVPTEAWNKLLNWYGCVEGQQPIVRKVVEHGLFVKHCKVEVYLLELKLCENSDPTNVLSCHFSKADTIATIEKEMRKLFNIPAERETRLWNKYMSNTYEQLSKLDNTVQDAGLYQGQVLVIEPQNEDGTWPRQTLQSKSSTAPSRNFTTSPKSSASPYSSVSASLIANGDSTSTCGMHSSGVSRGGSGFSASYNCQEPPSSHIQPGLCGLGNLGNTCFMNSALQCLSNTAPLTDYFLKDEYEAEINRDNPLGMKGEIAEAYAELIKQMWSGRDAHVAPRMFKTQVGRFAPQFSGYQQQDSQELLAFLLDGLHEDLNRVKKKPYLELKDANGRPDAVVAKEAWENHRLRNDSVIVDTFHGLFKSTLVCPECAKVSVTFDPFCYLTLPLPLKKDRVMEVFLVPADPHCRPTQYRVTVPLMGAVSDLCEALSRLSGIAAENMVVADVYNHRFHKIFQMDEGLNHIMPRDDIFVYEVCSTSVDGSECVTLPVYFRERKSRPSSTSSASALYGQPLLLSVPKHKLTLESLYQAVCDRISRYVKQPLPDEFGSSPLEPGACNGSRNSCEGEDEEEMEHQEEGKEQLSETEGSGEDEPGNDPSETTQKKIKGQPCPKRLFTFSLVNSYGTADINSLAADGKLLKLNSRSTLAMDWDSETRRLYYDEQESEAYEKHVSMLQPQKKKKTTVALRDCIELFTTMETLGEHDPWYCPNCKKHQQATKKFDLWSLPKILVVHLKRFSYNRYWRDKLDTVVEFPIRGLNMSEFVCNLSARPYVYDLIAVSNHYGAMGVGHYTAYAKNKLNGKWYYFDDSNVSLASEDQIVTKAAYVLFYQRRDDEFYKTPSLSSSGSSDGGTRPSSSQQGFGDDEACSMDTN
How it was run: as §1

Measured: log2 ratio of Biotin-Ahx-Ub-VS probe labelling

USP34, sequence (Q70CQ2 whole entry, the tested form may be a part): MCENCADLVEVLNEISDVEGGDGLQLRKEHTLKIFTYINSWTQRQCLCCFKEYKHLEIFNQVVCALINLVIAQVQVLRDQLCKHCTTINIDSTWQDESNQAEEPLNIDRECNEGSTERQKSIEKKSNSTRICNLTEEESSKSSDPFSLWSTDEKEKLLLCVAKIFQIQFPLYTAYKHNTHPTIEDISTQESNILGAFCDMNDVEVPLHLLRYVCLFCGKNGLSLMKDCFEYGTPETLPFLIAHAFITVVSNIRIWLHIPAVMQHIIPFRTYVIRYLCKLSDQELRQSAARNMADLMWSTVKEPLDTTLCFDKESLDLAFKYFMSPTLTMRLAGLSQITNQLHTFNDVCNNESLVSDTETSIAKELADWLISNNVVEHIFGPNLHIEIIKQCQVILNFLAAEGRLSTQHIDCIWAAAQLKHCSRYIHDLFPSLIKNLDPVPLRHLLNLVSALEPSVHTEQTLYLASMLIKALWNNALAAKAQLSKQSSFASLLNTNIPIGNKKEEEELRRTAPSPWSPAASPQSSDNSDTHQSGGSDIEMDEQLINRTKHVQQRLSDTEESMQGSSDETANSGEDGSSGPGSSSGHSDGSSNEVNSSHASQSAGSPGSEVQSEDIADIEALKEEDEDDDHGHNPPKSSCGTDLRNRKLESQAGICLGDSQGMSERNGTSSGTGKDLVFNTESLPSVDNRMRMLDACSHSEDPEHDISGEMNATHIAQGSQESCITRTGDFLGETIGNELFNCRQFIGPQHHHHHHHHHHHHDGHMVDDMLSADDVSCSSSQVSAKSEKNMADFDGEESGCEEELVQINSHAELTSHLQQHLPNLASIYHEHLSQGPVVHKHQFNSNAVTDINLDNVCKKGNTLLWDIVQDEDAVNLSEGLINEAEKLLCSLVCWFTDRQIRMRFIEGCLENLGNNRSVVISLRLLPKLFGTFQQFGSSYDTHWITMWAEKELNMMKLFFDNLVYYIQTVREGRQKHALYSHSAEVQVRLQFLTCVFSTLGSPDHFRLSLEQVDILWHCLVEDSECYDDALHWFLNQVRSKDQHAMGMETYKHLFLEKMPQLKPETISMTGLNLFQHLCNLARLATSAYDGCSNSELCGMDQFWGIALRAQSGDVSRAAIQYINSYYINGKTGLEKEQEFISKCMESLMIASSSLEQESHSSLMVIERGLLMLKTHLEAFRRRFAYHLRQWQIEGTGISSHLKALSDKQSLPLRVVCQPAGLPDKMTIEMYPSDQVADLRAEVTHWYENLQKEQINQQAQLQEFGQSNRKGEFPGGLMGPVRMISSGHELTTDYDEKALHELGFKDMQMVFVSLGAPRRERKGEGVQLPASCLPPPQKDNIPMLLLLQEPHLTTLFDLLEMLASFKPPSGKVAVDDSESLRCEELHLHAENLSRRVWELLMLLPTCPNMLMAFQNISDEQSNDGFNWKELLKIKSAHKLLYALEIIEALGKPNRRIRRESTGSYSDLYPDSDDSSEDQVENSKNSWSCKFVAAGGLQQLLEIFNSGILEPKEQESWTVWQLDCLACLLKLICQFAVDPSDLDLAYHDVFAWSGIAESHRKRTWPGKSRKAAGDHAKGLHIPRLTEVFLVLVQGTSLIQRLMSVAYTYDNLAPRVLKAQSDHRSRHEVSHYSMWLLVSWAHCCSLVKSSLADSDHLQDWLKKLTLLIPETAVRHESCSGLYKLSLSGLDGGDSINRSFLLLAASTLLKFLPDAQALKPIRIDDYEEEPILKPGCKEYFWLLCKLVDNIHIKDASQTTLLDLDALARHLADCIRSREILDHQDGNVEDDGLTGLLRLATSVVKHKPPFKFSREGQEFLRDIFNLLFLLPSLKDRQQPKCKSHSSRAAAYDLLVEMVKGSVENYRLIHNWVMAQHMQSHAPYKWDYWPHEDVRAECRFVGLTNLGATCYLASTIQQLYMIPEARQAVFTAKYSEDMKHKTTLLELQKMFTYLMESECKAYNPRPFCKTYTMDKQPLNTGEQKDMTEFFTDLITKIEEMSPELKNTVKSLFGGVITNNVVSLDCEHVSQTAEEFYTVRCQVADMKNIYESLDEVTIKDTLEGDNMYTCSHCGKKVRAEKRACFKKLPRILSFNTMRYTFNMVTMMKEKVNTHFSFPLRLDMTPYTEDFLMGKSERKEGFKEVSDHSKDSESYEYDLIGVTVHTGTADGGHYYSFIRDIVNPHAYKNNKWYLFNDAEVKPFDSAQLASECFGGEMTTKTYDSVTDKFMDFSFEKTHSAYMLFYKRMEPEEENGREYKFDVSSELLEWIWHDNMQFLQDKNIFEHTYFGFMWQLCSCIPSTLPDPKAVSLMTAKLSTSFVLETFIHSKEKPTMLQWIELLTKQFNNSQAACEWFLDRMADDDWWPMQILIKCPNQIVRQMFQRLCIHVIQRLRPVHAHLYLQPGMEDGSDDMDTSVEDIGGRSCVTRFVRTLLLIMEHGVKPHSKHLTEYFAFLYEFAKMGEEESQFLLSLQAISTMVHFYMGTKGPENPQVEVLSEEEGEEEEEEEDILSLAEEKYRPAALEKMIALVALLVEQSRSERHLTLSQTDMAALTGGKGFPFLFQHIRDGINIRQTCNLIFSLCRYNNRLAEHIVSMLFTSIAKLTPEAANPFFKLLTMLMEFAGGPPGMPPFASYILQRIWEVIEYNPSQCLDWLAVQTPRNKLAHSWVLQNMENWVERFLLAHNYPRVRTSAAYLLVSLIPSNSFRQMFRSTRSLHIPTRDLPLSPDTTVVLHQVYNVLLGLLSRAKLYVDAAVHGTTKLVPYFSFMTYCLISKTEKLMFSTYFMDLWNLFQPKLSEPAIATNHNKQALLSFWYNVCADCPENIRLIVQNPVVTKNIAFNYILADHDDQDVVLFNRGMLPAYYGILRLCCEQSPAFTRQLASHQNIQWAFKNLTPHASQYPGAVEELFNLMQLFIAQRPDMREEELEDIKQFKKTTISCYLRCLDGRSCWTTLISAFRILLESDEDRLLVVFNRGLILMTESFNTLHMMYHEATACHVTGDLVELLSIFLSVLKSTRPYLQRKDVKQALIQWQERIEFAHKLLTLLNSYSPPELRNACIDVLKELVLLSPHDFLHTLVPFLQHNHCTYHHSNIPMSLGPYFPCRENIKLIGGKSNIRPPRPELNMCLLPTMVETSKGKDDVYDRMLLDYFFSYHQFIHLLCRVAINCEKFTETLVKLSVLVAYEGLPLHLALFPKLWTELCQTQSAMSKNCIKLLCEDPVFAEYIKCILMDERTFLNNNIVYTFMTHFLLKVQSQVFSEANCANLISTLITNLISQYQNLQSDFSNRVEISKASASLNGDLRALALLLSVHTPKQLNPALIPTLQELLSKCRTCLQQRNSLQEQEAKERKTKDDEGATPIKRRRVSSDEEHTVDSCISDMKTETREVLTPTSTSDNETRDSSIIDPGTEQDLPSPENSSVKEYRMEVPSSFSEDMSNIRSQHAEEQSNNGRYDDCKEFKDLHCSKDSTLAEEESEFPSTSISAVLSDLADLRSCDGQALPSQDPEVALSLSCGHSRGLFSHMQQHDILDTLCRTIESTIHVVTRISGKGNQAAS

COc1ccc(-c2csc(NC(=O)CCl)n2)cc1
inactive: [1] -0.405 | [2] -0.137 | [3] -0.188 | [4] 0.0959 | [5] -0.299
